Measured values: PubChem BioAssay
The source made the active and inactive calls. Unless noted, the rule behind the calls is not given here.

How the values were obtained:
[1] = system: XIP peptide (Xip251-270) binding; assay: small-molecule binders of XIP peptide, primary screen, biochemical, small-molecule microarray, fluorescence 635/667 nm, 0.1 µg/mL protein (AID 1182); conditions: fluorescent protein binding, 635 nm, higher = more signal, called active from +8 up or from −8 down
XIP peptide (Xip251-270) = assay: small-molecule binders of XIP peptide, primary screen, biochemical, small-molecule microarray, fluorescence 635/667 nm, 0.5 µg/mL protein (AID 1183); conditions: small-molecule microarray binding, fluorescence 635 nm; higher = more signal
[2] = Plasmodium falciparum growth inhibition, primary screen, strain 3D7, DAPI fluorescence, 100 nL (AID 1184);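 note: parasites grown inside human red blood cells in medium with human serum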; conditions: P. falciparum 3D7 growth, 3 d, higher = more signal
[3] = target: Homeobox protein Hox-A13 (Mus musculus) (UniProt Q62424); assay: inhibitors of HoxA13-DNA binding, primary screen, biochemical, fluorescence polarization, labeled oligonucleotide (AID 1185); conditions: 15 min, higher = more signal, called active from +8 up or from −8 down
Homeobox protein Hox-A13 (Mus musculus), sequence (Q62424 whole entry, looked up): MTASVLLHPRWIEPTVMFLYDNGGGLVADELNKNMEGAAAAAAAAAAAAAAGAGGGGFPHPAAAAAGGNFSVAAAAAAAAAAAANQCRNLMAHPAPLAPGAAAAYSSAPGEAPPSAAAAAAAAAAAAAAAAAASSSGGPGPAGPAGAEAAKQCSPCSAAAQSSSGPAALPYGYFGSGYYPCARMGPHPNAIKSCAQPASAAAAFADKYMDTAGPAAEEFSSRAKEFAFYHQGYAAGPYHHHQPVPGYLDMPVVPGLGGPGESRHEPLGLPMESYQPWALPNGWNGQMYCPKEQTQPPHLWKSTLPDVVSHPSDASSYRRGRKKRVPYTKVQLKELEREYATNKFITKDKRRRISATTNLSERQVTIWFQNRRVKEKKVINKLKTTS

[4] = inhibitors of hydroxyurea-induced Chk1 phosphorylation, primary screen, imaging, HeLa, phospho-Chk1 antibody, percent positive cells (AID 1186); conditions: hydroxyurea-induced phospho-Chk1 immunofluorescence imaging, higher = more signal
[5] = inhibitors of hydroxyurea-induced Chk1 phosphorylation, primary screen, imaging, HeLa, phospho-Chk1 nuclear intensity (AID 1187); conditions: hydroxyurea-induced phospho-Chk1 immunofluorescence imaging, higher = more signal

Row | Structure (SMILES) | composite z-score [1] | composite z-score (XIP peptide (Xip251-270)) | z-score [2] | z-score [3] | z-score [4] | z-score [5]
1 | O=C1c2ccccc2[C@](Cc2ccccc2I)(C(=O)NC2CC2)[C@H](c2ccc(CO)cc2)N1Cc1ccccc1C(F)(F)F | 0.135 (inactive) | 0.59 | -1.89 | -4.02 (inactive) | -0.0771 (inactive) | -0.189 (inactive)
2 | O=C(NCCN1CCOCC1)[C@@H]1c2ccccc2C(=O)N(Cc2ccccc2)[C@H]1c1ccc(CO)cc1 | -0.181 (inactive) | -0.314 | 0.681 | -3.79 (inactive) | -0.697 (inactive) | -0.974 (inactive)
3 | C=C(/C(=C/C[C@@H](OC(=O)c1ccncc1)c1cccc(OCCO)c1)c1cnc2ccccc2c1)C(C)C | 0.601 (inactive) | 0.602 | -2.88 | -4.48 (inactive) | 0.242 (inactive) | 0.258 (inactive)
4 | CN(C)CCCCNC(=O)[C@H]1C[C@H]2C(=O)N[C@@H](CCCC[N+](C)(C)C)C(=O)N2[C@H]1c1ccc(O)cc1 | -0.0941 (inactive) | 0.674 | -0.449 | -3.64 (inactive) | -1.31 (inactive) | -0.989 (inactive)
5 | CC(C)C(=C=CC[C@H](O)c1cccc(OCCO)c1)CCO | 0.675 (inactive) | 0.0075 | 0.585 | -1.92 (inactive) | 0.0348 (inactive) | 0.549 (inactive)
6 | C=CCC(OC(C)=O)[C@@H]1[C@@H](N(Cc2cc3ccccc3o2)C(=O)c2ccc(-c3ccccc3)cc2)c2cc(OCCCO)ccc2N1C(=O)Cc1ccc(OC)cc1 (stereo partly specified) | 0.112 (inactive) | 0.0332 | -0.846 | -1.8 (inactive) | 0.754 (inactive) | 0.0035 (inactive)
7 | C=C[C@@H](C)[C@H](O)c1ccc(OCCO)cc1 | 0.313 (inactive) | 0.0813 | 0.99 | -0.166 (inactive) | 0.485 (inactive) | 0.739 (inactive)
8 | COC(=O)[C@@]1(Cc2ccc(F)cc2)[C@H]2c3cc(C(=O)N4CCCC4)n(C)c3C[C@H]2CN1C(=O)c1ccccc1 | 0.125 (inactive) | 0.664 | -0.37 | -6.1 (inactive) | -0.0152 (inactive) | 0.504 (inactive)
9 | CO[C@H]1O[C@H](CO)[C@@H](OC(=O)c2ccc(Br)cc2)[C@@H]2OC(=O)[C@H](Cc3ccccc3)C/C=C/C[C@@H](Cc3ccccc3)C(=O)O[C@@H]12 | -0.161 (inactive) | 0.629 | -0.949 | -5.27 (inactive) | -0.708 (inactive) | -1.06 (inactive)
10 | CC(C)[C@H]1NC(=O)[C@@]23C(=O)N[C@@H](Cc4ccccc4)C2[C@H](C)[C@@]2(C)O[C@H]2C3/C=C/C/C=C\CNC(=O)[C@H](Cc2ccccc2)NC1=O (stereo partly specified) | 0.21 (inactive) | 0.763 | -2.45 | -5.69 (inactive) | 0.174 (inactive) | 0.5 (inactive)
11 | [N-]=[N+]=Nc1ccccc1[C@@H]1OC(c2ccc(OCCCO)cc2)=N[C@]1(Cc1ccccc1)C(=O)NCc1ccccc1 | 0.174 (inactive) | 0.804 | -1.97 | -0.694 (inactive) | 0.458 (inactive) | 0.433 (inactive)
12 | Cc1ccc(C(C)CC(O)C2C=CC3C(=O)N(c4ccccc4)C(=O)C3N2Nc2ccc(C#N)cc2)o1 (stereo unspecified) | 0.662 (inactive) | 0.322 | 0.25 | -3.75 (inactive) | 0.124 (inactive) | 0.222 (inactive)
13 | CCOC(=O)C[C@H]1[C@H](OC(=O)c2ccc(-c3ccccc3)cc2)[C@@H](NC(=O)Cc2ccc(OC)cc2)c2cc(OCCCO)ccc2N1C(=O)Cc1ccc(OC)cc1 | 0.0878 (inactive) | -0.015 | -1.18 | -1.32 (inactive) | -0.366 (inactive) | 0.0566 (inactive)
14 | CCCCC=C[C@@H](NC(=O)c1ccccc1)c1ccccc1 | 0.558 (inactive) | 0.496 | -1.47 | 2.61 (inactive) | 0.855 (inactive) | 0.274 (inactive)
15 | COc1ccc([Si](C)(C)[C@H]2[C@H](CC(=O)N3CCC[C@H]3CO)O[C@@]3(C(=O)N(Cc4ccc(N5CCC5=O)cc4)c4ccccc43)[C@@H]2C)cc1 | 1.18 (inactive) | 0.709 | -0.986 | -3.74 (inactive) | 0.312 (inactive) | -0.36 (inactive)
16 | COCCOC(=O)N1C(=O)[C@@]2(c3cc(C#CCC(C(=O)OC)C(=O)OC)ccc31)[C@H](c1ccc(OCCO)cc1)N1[C@H](c3ccccc3)[C@H](c3ccccc3)OC(=O)[C@H]1[C@@H]2C(=O)Nc1nc2ccccc2s1 | 0.0047 (inactive) | 0.59 | -0.512 | 2.1 (inactive) | -0.365 (inactive) | -0.632 (inactive)
